Source: PubChem BioAssay (National Center for Advancing Translational Sciences (NCATS))
DT40 TDP1 no CPT: qHTS for Inhibitors of human tyrosyl-DNA phosphodiesterase 1 (TDP1): qHTS in cells in absence of CPT; DT40 Tdp1-/- hTDP1 cells, no CPT, ATP luminescence, 48 h; Potency, µM (highest dose often 46.2 µM), for the others: at the highest dose activity change, negative = growth inhibition, hits mostly inhibitors; 15% of 420,000 active; AID 686978, 2013; also: potency is read from the fitted curve at half-maximal effect; nearly all actives have a fitted effect of over 55% in size
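No-CPT arm: Tdp1-/-;hTDP1 DT40 cells (400/well) plus compounds, incubated ≥48 hr at 37 °C. Readout CellTiter-Glo luminescence.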
IL1B secr inh: qHTS for Inhibitors of Inflammasome Signaling: IL-1-beta AlphaLISA Primary Screen | THP-1 LPS/ATP IL-1B secretion, AlphaLISA, 16 h; active compounds read low | activity change, % at 57.5 µM | 4.7% of 360,000 active | AID 743279, 2014; in the data active = activity change below about -50%; inconclusive = mostly about -30% to -49%
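Secreted IL-1B measured by AlphaLISA bead assay after 16 h compound exposure of THP-1 cells; compounds (final up to 57.5 uM) added 1 h before LPS (250 ng/mL) and ATP (1.25 mM) stimulation; lower signal means less secretion.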
VP16 counter: VP16 counterscreen qHTS for inhibitors of ROR gamma transcriptional activity. Drosophila S2 Gal4-VP16 UAS-luciferase, luminescence, 20 h. Potency, µM (titrated, usually from 53.6 µM), without a hit: at the top dose activity, negative = inhibition, usual class: inhibitors. AID 2546, 2010. 3.5% of 310,000 active;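 also: Gal4-VP16 expression switched on by copper sulfate through the metallothionein promoter; potency is read from the fitted curve at half-maximal effect; nearly all actives have a fitted effect of over 50% in size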
RORg inh: qHTS for inhibitors of ROR gamma transcriptional activity; Nuclear receptor ROR-gamma (Mus musculus), P51450; Drosophila S2 Gal4-RORgamma UAS-luciferase reporter, 20 h; Potency, µM (highest dose often 53.6 µM), inactives show top-dose activity change, negative = inhibition, most hits filed as inhibitors; 5.4% of 310,000 active; AID 2551, 2010; also: potency is read from the fitted curve at half-maximal effect; nearly all actives have a fitted effect of over 60% in size
Target sequence (P51450 whole entry, looked up, the tested form may be a part): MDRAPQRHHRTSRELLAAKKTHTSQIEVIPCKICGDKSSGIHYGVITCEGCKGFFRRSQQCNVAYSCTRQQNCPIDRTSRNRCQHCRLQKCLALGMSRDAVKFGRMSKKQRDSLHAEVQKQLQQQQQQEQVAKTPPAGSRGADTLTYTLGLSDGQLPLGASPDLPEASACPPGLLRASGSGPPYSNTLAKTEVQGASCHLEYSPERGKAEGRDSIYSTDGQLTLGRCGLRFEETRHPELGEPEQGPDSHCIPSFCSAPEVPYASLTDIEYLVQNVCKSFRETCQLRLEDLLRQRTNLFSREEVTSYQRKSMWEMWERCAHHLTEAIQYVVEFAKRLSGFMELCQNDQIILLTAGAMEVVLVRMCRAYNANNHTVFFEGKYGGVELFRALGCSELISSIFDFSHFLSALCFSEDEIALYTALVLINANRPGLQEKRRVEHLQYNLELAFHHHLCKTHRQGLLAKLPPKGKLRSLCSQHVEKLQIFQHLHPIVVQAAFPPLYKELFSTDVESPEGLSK
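A Gal4/UAS one-hybrid system in insect cells: metallothionein-promoter Gal4–ROR gamma fusion plus Photinus luciferase reporter. Copper sulfate 700 uM final, 20 hr ambient incubation, luminescent detection after 10 min with reagent.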
LDHA inh: qHTS assay for inhibitors of human lactate dehydrogenase; L-lactate dehydrogenase A chain (Homo sapiens), P00338; purified LDHA, NADH/diaphorase-resazurin fluorescence; active compounds read low; activity change, % (values are at about 110 or 230 µM); 0.15% of 480,000 active; in the data active = activity change below about -30%; inconclusive = mostly about -25% to -30%;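 also: plate controls were DMSO wells for no effect and wells without enzyme for full effect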
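Resorufin fluorescence (ex540/em590), read at 0 and 20 min after diaphorase/resazurin addition, reports the NADH left after a 5 min room-temperature reaction of 2 nM human LDH5 with 0.06 mM NADH and 0.2 mM pyruvate.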
TDP1 cell CPT: qHTS for Inhibitors of human tyrosyl-DNA phosphodiesterase 1 (TDP1): qHTS in cells in presence of CPT; chicken DT40 Tdp1-/-;hTDP1 cells + 20 nM CPT, ATP luminescence, 48 h; Potency, µM (titrated, usually from 46.2 µM), for the others: top-dose activity change, negative = growth inhibition, hits mostly inhibitors; 12% of 420,000 active; also: potency is read from the fitted curve at half-maximal effect; nearly all actives have a fitted effect of over 55% in size
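Chicken DT40 Tdp1-/- cells stably complemented with human TDP1 were seeded at 400 cells/well in medium containing 20 nM camptothecin, exposed to pin-transferred compounds, and grown at 37 °C for at least 48 hr. Viability was read as ATP luminescence.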
Active calls of the source: *; ? = inconclusive; . = no result shown; [ ] = another dose, or the depositor's remark. Hits are enriched below; roughly 18% of the tested compounds scored in any of these assays. Unless noted, calls follow the shape of the dose curve; as a rule, active = well fitted curve in the direction sought with a large enough effect; inconclusive = small, poorly fitted or top-dose-only effect, or another doubt; inactive = no such curve, though single readings can be large; an effect the other way counts as inactive or inconclusive. Unless noted, % is scaled to controls: 0 for no effect and ±100 for the full control effect.

SMILES	DT40 TDP1 no CPT	IL1B secr inh	VP16 counter	RORg inh	LDHA inh	TDP1 cell CPT
CCn1cc([N+](=O)[O-])c(C(=O)N2CCCC2)n1	-6.5%	9.3	-5.3%	3.5%	-2.6	11.1%
Cc1cc(=O)[nH]c2sc3c(C(F)(F)F)cc(=O)[nH]c3c12	.	.	.	.	6.5	.
COc1cc(-c2cc(NC=O)c3ncc(-c4ccc(C(C)=O)cc4)n3c2)ccc1O	8.2µM*	13.6	.	.	-0.3	9.2µM*
O=C(/C=C/c1ccccc1)Nc1cccc(C(=O)NCCCCc2ccccc2)c1	18.4µM*	22.0	.	.	-6.3	?
CCCCCCC1CCC(C(=O)Oc2ccc(OCC)cc2)CC1 (stereo not given)	.	.	.	.	3.9	.
CC(C)C[C@H]1CNC(=S)N1CC1CCN(CCCC2CCCCC2)CC1	?	-54.3*	.	.	-7.8	18.4µM*
CC1CCc2c(sc3ncnc(N(C)CC(=O)N(C)C)c23)C1 (stereo not given)	.	.	.	.	6.5	.
Cc1ccc(CN(C)Cc2ccccc2)o1	.	.	.	.	4.6	.
CCN(Cc1ccccc1)C(=O)c1ccc(C(=O)N(CC)Cc2ccccc2)cc1	?	?	-22.3%	?	-9.6	?
CCCc1ccc(-c2csc(NC(=O)c3cnc4c(c3)c(=O)n(C)c(=O)n4C)n2)cc1	.	.	.	.	-8.5	.
CCOC(=O)c1ccc(NC(=O)c2ccc3c(c2)CCN3S(=O)(=O)c2ccc(Cl)cc2)cc1	?	.	.	.	1.8	7.31µM*
COc1ccc(-c2cn3nc(N4CCC(C(=O)Nc5ccc(C)cc5)CC4)sc3n2)cc1	20.6µM*	.	.	.	1.9	?
O=C(c1ccco1)N1CCn2c1nc1ccccc12	-12.6%	-2.8	3.0%	?	-7.9	-8.6%
c1csc(C(c2nnnn2C2CCCC2)N2CCOCC2)c1 (stereo not given)	-2.1%	-17.8	-0.1%	-5.8%[10 µM]	2.2	-10.1%
NC(=O)C1CC(=O)N(c2ccc(OCC(=O)N3CCCC3)cc2)C1 (stereo not given)	-14.4%	-0.6	.	.	-5.8	2.4%
CC(=O)N(Cc1cc2cc(C)ccc2[nH]c1=O)CC(C)C	.	.	.	.	-10.3	.
Nc1cc(S(=O)(=O)N2CCCCC2)ccc1N1CCOCC1	?	11.0	3.3%	30.8%	-1.2	-27.3%
Cc1ccc(NC(=O)CC(=O)c2ccc([N+](=O)[O-])cc2)cc1S(=O)(=O)Nc1cccc(Cl)c1	10.8%	-1.7	-25.9%	?	-9.3	-29.3%
COc1ccc(-c2noc(CCC(=O)Nc3ccc(C)cn3)n2)cc1OC	.	.	.	.	-6.4	.
COc1cccc(N2C(=O)CSC23C(=O)N(CC(=O)Nc2cc(C)ccc2C)c2ccccc23)c1 (stereo not given)	?	.	.	.	-4.4	?
CN(CC(=O)Nc1ccc(Cl)c(C(F)(F)F)c1)C(=O)CCCc1nc2ccccc2c(=O)[nH]1	11.6µM*	4.9	.	.	-4.9	11.6µM*
CCOC(=O)[C@]12CCC=C1N(Cc1ccc(Cl)cc1Cl)C(=O)[C@H](CC(=O)N1CCSCC1)C2	16.4µM*	-22.9	.	.	-1.8	23.1µM*
O=C(Nc1cccnc1)Nc1cccc(F)c1	13µM*	18.7	.	.	4.7	-28.4%
CC(=O)Nc1ccc(NS(=O)(=O)c2ccccc2C#N)cc1Cl	.	.	.	.	-2.5	.
COc1ccc(/C=C2\C(=O)OCc3cc(OC)c(OC)cc32)cc1OC	-34.9%	-51.1*	-1.4%	-3.0%	3.9	?
SMILES	DT40 TDP1 no CPT	IL1B secr inh	VP16 counter	RORg inh	LDHA inh	TDP1 cell CPT
CC(C)n1nc(C(=O)Nc2nnc(SCc3c(Cl)cccc3Cl)s2)c2ccccc2c1=O	?	40.5	?	?	1.1	10.3µM*
O=C(c1ccc2ccccc2c1)N(Cc1ccccc1)C1CC1	.	.	.	.	1.5	.
Cc1ccc(OCCCCn2c(CO)nc3ccccc32)cc1	?	-52.4*	6.7%[10 µM]	-33.4%	-2.0	23.1µM*
Cc1ccc(N2C(=O)C(CC(=O)Nc3ccccc3)N(CCC3=CCCCC3)C2=O)cc1 (stereo not given)	20.6µM*	.	.	.	0.3	16.4µM*
Cc1cccn2c(=O)c(/C=C(\C#N)C(=O)NC3CCS(=O)(=O)C3)c(N3CC(C)OC(C)C3)nc12 (stereo not given)	-23.3%	-6.5	28.9%	9.2%	3.6	7.3%
COc1cc(/C=N/NC(=O)c2cncc(Br)c2)cc([N+](=O)[O-])c1O	?	55.8	?	0.316µM*	0.9	?
COc1cc(NC(=O)c2ccc(Cl)cc2)c2ncccc2c1	13.3%	44.8	7.4%	-22.5%	-2.1	-14.3%
C#CCn1cc(/C=N/Nc2nc3ccccc3[nH]2)c2ccccc21	?	-92.4*	?	15.8µM*	-2.1	?
Cc1ccc(S(=O)(=O)N2C[C@@H]3[C@H]4CC[C@H](C4)[C@@H]3[C@@H](C)[C@@H]2c2cccn2Cc2ccccc2)cc1	?	-8.9	.	.	-5.4	-14.8%
COc1cc(C(=O)Oc2ccc3c(c2)CCC3)cc(Cl)c1OCC(C)C	.	.	.	.	5.2	.
O=C(Nc1cc2c(cc1C(=O)c1ccc(Br)cc1)OCCO2)c1cccc(F)c1	.	.	.	.	13.3	.
CCCCCCCC(=O)NCCCNC(=O)CCCCCCC	.	.	.	.	-6.1	.
Cc1cccc(N(C(=O)Cn2nnc3ccccc32)C(C(=O)NC(C)(C)C)c2ccsc2)c1C (stereo not given)	16.4µM*	-13.4	-4.2%	34.5%	-19.7	?
COc1ccc(Cc2nc3ccccc3n2CC(=O)N/N=C/c2ccc(C)cc2O)cc1OC	0.651µM*	26.8	6.31µM*	3.55µM*	-4.3	2.06µM*
